From PubChem
Compounds with a hit are over-represented: about 3.4% of the library has one in this group of screens.
GPR151 ag: activates the human receptor GPR151. activation, % at 11.2 µM. PathHunter beta-arrestin GPR151 cells, luminescence. AID 1508602. hit rate 1% among 650,000; in the data active means activation above about 4.9%;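 further: 0% = median of compound wells and 100% = cells with positive control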
Target sequence (Q8TDV0 whole entry, looked up): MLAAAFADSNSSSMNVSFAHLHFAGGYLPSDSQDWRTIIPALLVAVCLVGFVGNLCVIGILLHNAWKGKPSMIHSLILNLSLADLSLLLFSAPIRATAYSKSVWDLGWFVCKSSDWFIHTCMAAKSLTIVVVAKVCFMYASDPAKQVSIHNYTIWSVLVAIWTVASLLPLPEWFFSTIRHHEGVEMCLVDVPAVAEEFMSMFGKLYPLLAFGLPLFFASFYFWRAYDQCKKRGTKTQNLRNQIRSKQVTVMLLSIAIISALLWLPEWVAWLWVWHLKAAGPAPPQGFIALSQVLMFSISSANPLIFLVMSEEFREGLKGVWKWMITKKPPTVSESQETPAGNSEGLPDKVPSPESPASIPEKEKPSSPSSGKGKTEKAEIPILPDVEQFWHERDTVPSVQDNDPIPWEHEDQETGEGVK
FBW7 activator: human FBW7 E3 ligase activation, primary screen. AlphaScreen FBW7–phospho-cyclin E peptide binding, activator screen. normalized activity (activation), % at 26.1 µM. hit rate 0.13% among 650,000; in the data active means normalized activity above about 1.9%;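 further: purified mutant Fbw7 with reduced substrate affinity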
TEAD-YAP inh: TEAD-YAP interaction inhibition | HEK-TIYL cells, TEAD-Gal4/YAP UAS-luciferase luminescence | inhibition, % at 9.12 µM | hit rate 1.4% among 640,000 | AID 1259422; in the data active means inhibition above about 32%;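 further: 0% = median of test compound wells and 100% = reference inhibitor wells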
MITF primary: human MITF inhibition, primary screen; AlphaScreen MITF homodimerization, bead proximity signal; inhibition, % at 2.6 µM; O75030; hit rate 0.91% among 650,000; in the data active means inhibition above about 50%;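 further: 0% = vehicle wells with protein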
* hit, by the source's call; . = not tested or not shown.

SMILES | GPR151 ag | FBW7 activator | TEAD-YAP inh | MITF primary
CC(=O)NC1=NC(=O)/C(=C/c2cc(C)n(-c3cccc(C(=O)O)c3)c2C)S1 | 1 | -1 | 18 | 75*
CC(=O)Nc1c(C)ccc(C(=O)O)c1[N+](=O)[O-] | 1 | 0 | -3 | 1
Cc1cc(C(=O)CSc2nnc3ccccn23)c(C)n1C1CCCCC1 | -2 | 0 | 60* | 8
O=S(=O)(c1ccc2c(c1)OCCO2)N1CCN(C(=S)NC2CC3CCC2C3)CC1 (configuration not stated) | 2 | 0 | 6 | 1
Cc1nc(C)n(-c2ccc(Nc3nccc(-c4cc(F)cc(-c5nccs5)c4)n3)cc2)n1 | 0 | 0 | -13 | 21
COc1ccc(C)c2sc(N(CCN(C)C)C(=O)c3ccc([N+](=O)[O-])o3)nc12 | 0 | 1 | 5 | 0
COc1ccc2ccccc2c1C(=O)/C=C/c1cccnc1 | -1 | 1 | 85* | 20
COc1cccc(-c2cc(C(=O)Nc3cc(C)nn3-c3ccccc3)no2)c1 | 1 | 0 | 1 | 3
CCOC(=O)C1CCN(c2c(Nc3cccc(SC)c3)c(=O)c2=O)CC1 | 0 | 0 | 55* | 1
O=C(Nc1cccc2ccccc12)c1cc([N+](=O)[O-])ccc1Cl | 2 | 0 | 60* | 14
Cc1ccccc1C(=O)NNC(=O)c1cccc(O)c1 | -1 | 0 | -26 | 1
Cc1cccc(-n2cc(-c3ccccc3)c3c(NCCc4ccc(Cl)cc4)ncnc32)c1 | 0 | 0 | 0 | -3
CCOC(=O)C1=C(C)N=c2s/c(=C\c3ccc(OC)c(OCC)c3)c(=O)n2C1c1ccc(OCC)c(OCC)c1 (configuration not stated) | 5 | 0 | -4 | 6
Cn1cccc1C(=O)NC(=O)COC(=O)c1cc(-c2ccco2)nc2ccccc12 | 3 | 0 | -4 | 77*
Cc1ccccc1Nc1nc(-c2c(C)nc3sccn23)cs1 | -1 | 0 | -4 | -4
CCN(CC)S(=O)(=O)c1cccc(C(=O)N/N=C(\C)c2ccc(O)cc2O)c1 | 1 | 0 | -2 | -16
Cc1ccccc1CSCC(=O)NC1CCCCC1 | -2 | 0 | -28 | 6
CN1CCN(c2ccccc2NC(=O)c2cc(S(=O)(=O)N3CCOCC3)cn2C)CC1 | 0 | 0 | 2 | 14
CC(=O)NC(=O)c1cc2ccccc2oc1=Nc1ccc(C)cc1 | 1 | 0 | 35* | -10
CC1Oc2ccccc2N(CC(=O)N(C(C)C)C(C)C)C1=O (configuration not stated) | 1 | 0 | 51* | 8
CCOc1ccc(NC2CC(=O)N(c3ccccc3F)C2=O)cc1 (configuration not stated) | 0 | 0 | -2 | 11
CCOC(=O)CS(=O)(=O)c1ccc(C(=O)NC2CCCCC2)cc1[N+](=O)[O-] | -2 | 0 | -18 | 6
COC(=O)CCCNc1nncc(-c2ccc3c(c2)OCO3)n1 | 1 | 0 | 35* | 2
CN(C)CCNc1ccnc2c(-c3ccccc3F)cnn12 | -2 | 0 | 63* | -3
CC(C)[C@@H](CO)Nc1ccnc2c(-c3ccccc3F)cnn12 | 3 | 0 | 56* | 10
SMILES | GPR151 ag | FBW7 activator | TEAD-YAP inh | MITF primary
COc1ccc(NC(=O)c2cc(C(C)C)n(-c3nc4ccccc4s3)n2)c(OC)c1 | -2 | 0 | 64* | -5
COc1ccc(C(c2nnnn2C(C)(C)C)N2CCC(C)CC2)cc1OC (configuration not stated) | -1 | 0 | 12 | 19
C=CCOC(=O)C1=C(C)NC(SCC(=O)Nc2cccc(Cl)c2C)=C(C#N)C1c1cccs1 (configuration not stated) | 1 | 0 | -10 | -10
N#Cc1ccc(COC(=O)c2cncn2-c2ccc(F)cc2)cc1 | 0 | 0 | -10 | 8
CCCCCCCC/C=C\CCCCCCCCCCCCCC(=O)NCCS(=O)(=O)O | -2 | . | . | 6
CCOc1ccc(-c2nc(NC(=O)CSc3nc(O)cc(=O)[nH]3)sc2C)cc1 | -1 | 0 | -18 | 0
COc1ccc(C(=O)NC(c2ccccc2Cl)c2cc(Cl)c3cccnc3c2O)cc1 (configuration not stated) | 0 | 0 | 8 | 11
CCOC(=O)c1sc2ncn(Cc3ccc(Cl)cc3)c(=O)c2c1C | 1 | 0 | 8 | 9
CC1CC(C)C[N+](=C2C=C(N3CCCC3)CC(C)(C)C2)C1 (configuration not stated) | 4 | 0 | 77* | 6
Cc1cc(OCCCN2CCNCC2)ccc1[N+](=O)[O-] | 3 | 0 | 0 | 35
COc1ccc(CN2CCC(N3CCCCC3)CC2)c(OC)c1 | -1 | 0 | 1 | 25
Cc1ccccc1NC(=O)c1c(Cl)nc(Cl)c(Cl)c1Cl | -1 | 1 | 64* | 14
CCCN1CCC(NCCc2ccccc2F)CC1 | 2 | 0 | -7 | 7
Cc1cc(C)c(C(=O)/C=C/c2ccccc2F)c(=O)[nH]1 | 0 | 0 | 66* | -20
Cc1cc(C)c2cc(C)c3nn(CCN(C)C)c(=O)n3c2c1 | 0 | 1 | 41* | 20
COC(=O)c1ccc(N(/N=C2\Sc3ccccc3C2=O)C(C)=O)cc1 | 0 | 0 | 8 | 10
COc1cccc(C2=Nn3c(nnc3-c3cccc(F)c3)SC2)c1 | 0 | 0 | 0 | -6
Cn1c(Nc2nc(NC3CC3)c3ncn(-c4ccccc4)c3n2)nc2ccccc21 | 0 | 0 | 47* | 13
Cc1ccc(C(=O)Nc2sccc2C#N)cc1C | -10 | 0 | -15 | -8
COc1ccc(S(=O)(=O)NCc2ccc(C(=O)NCCN3CCCCCC3)cc2)cc1 | 0 | -1 | -5 | -11
Cc1nc2cc(C(=O)OCC(=O)Nc3ccc(C#N)cc3)ccc2n1-c1ccccc1 | -1 | 0 | -1 | 4
COc1ccc(-c2nc(NCCCN3CCCC3=O)c3ncn(-c4ccsc4)c3n2)cc1 | -1 | 0 | 58* | -18
N#Cc1nc(-c2ccccc2)oc1NCCCn1ccnc1 | 0 | 0 | -17 | -8
Nc1c(C(=O)Nc2cccc3ccccc23)sc2nc3c(cc12)C(=O)CCC3 | -1 | 0 | 61* | 0
c1ccc(-c2cnn3c(NCCc4ccccn4)ccnc23)cc1 | 1 | 0 | 57* | -22
SMILES | GPR151 ag | FBW7 activator | TEAD-YAP inh | MITF primary
CCc1nc(SCC(=O)Nc2ccccc2)n[nH]1 | -1 | 0 | -2 | 5
Nc1cccc(-c2cnc3c(Nc4ccccc4)nccn23)c1 | -2 | 2 | 88* | 19
Cc1c(C(=O)NCc2cccnc2)oc2ccc3c(c12)C(=O)CC1(CCCC1)O3 | 0 | 0 | 40* | 5
COCCCNC(=O)c1cnn2c(C)c(Cc3ccc(C)cc3)c(C)nc12 | 0 | 0 | 40* | 8
Cc1ccc(-c2cc3nccc(C4CCNCC4)n3n2)cc1 | 0 | 0 | 4 | -2
O=C(/C=C\Nc1ccccc1[N+](=O)[O-])c1ccc(F)cc1 | -1 | 0 | 43* | 10
CCC1C(=O)NCCN1Cc1ccc2c(c1)CN(Cc1c(C)nc3sccn13)CCO2 (configuration not stated) | 2 | 0 | 35* | -2
